Values without a mark were called inactive. Calls of active or inactive are those of the source. Rule as the data show it: active = fold change mostly below about -2 (no sharp cut-off); inactive = mostly above about -1.8.
Assay: TERT promoter activity modulators, primary screen, cell-based, luciferase reporter, human (AID 1259240)
Settings: A2780 TERT promoter luciferase reporter, 16 h; at 20 µM, fold versus average of vehicle-only wells

Structure (SMILES)	fold change	outcome
CCCCNc1c(N2CCN(C(=O)OCC)CC2)c(=O)c1=O	1.31	
Cn1c(CC(=O)NC(C)(C)CO)c(Sc2ccccc2)c2ccccc21	-2.11 (active)	
c1coc(CSc2nc3ccccc3n3cnnc23)c1	1.16	
COc1ccccc1-c1nc2s/c(=C3\C(=O)N(CC(=O)O)c4ccccc43)c(=O)n2n1	1.16	
COC(=O)c1nc2n(n1)C(c1cccc(Br)c1)C1=C(CCCC1=O)N2 (stereo not given)		inactive
O=S(=O)(NCc1ccccn1)c1cccc2cccnc12	-1.29	
c1ccc(COc2ccc(Oc3nc(N4CCOCC4)nc(N4CCOCC4)n3)nn2)cc1	-1.03	
COC(=O)CSc1nnc2sc3ccccc3n12	-1.32	
CCc1nnc(NC(=O)CSc2ncnc3ccccc23)s1	1.11	
Cc1cc(C(=O)Nc2ccc(F)cc2F)on1	1.55	
COc1cc(/C=C2\SC(N3CCN(C)CC3)=NC2=O)cc(OC)c1OC	-1.05	
CCC(CC)c1nnc(NC(=O)Cn2cnc3c2c(=O)n(C)c(=O)n3C)s1	-1.36	
COc1cccc(NC2SC(=O)N(c3ccccc3)C2=O)c1 (stereo not given)	1.28	
Cc1ccc(OCc2nc(-c3ccc(-n4cccc4)cc3)no2)cc1C	-2.34 (active)	
CCOc1ccc2nc(NC(=O)CN(C)S(=O)(=O)c3cnc[nH]3)sc2c1	1.35	
Cc1ccc(-c2cc(C(F)F)n3ncc(C(=O)N4CC(C)OC(C)C4)c3n2)cc1 (stereo not given)	-2.07 (active)	
FC(F)(F)c1cccc(N2CCN(c3ccc4nncn4n3)CC2)c1	-1.15	
COc1ccc(-c2noc(-c3cc(OC)c(OC)cc3OC)n2)cc1	1.46	
CCCCN(CC)S(=O)(=O)c1ccc2c(c1)n(C)c(=O)c(=O)n2C	1.13	
O=C(c1cccc(Cl)c1)N1CCN(c2ccc3nnc(-c4ccccc4)n3n2)CC1	1	

Structure (SMILES)	fold change	outcome
COc1ccc2cc3c(N)nn(C(=O)c4cncc(Br)c4)c3nc2c1	-1.5	
CCOc1ccc(N2CC(O)=C(c3nc4ccccc4c(=O)[nH]3)C2=N)cc1		inactive
COc1ccc(S(=O)(=O)n2cnc3ccccc32)c(C)c1	-1.08	
N#Cc1ccc(Cn2c(=O)n(Cc3ccccc3Cl)c(=O)c3cccnc32)cc1	-1.11	
O=C(O)CCN1C(=O)c2ccccc2S1(=O)=O	-1.2	
Cc1ccc(NC(=O)CSc2nc3c(c(=O)[nH]2)CCC3)cc1F		inactive
O=C1SC(Nc2ccccc2F)C(=O)N1c1ccccc1 (stereo not given)	1.65	
CN1C(=O)/C(=C/c2cn(CC(=O)N3CCCc4ccccc43)c3ccccc23)c2ccccc21	1.47	
Cc1ccc(-c2noc(-c3ccccc3Cl)n2)cc1	-93.3 (active)	
CC1=C(C(=O)Nc2ccccc2)C(c2ccccn2)n2nc(CCCO)nc2N1 (stereo not given)		inactive
Cc1ccccc1-n1cnc2c(sc3nc(N4CCOCC4)c4c(c32)CC(C)(C)OC4)c1=O	-1.84	
Cc1c(NC(=O)C2CC(c3ccc(F)cc3)=NO2)c(=O)n(-c2ccccc2)n1C (stereo not given)	1.46	
COc1ccc(CCNc2ccc3nnc(C)n3n2)c(OC)c1	-1.29	
CCS(=O)(=O)N1CCN(Cc2c[nH]c3ccccc23)CC1	-1.08	
O=C(CN1C(=O)c2ccccc2S1(=O)=O)N1CCN(c2cccc(Cl)c2)CC1	-1.25	
Cc1c(NC(=O)Nc2cccc(C#N)c2)c(=O)n(-c2ccccc2)n1C	-1.39	
CCCCNC(=O)CCN1C(=O)c2ccccc2S1(=O)=O	-1.02	
O=C1C2C(c3cccs3)NC(Cc3ccccc3)(C(=O)O)C2C(=O)N1c1ccc(F)cc1 (stereo not given)	-1.06	
Cc1ccc(-c2n[nH]c3c2C(c2cccc([N+](=O)[O-])c2)NC3=O)cc1 (stereo not given)	1.04	
COc1ccc(C2C3C(=O)N(C(C)C)C(=O)C3ON2c2ccc(Cl)cc2)cc1 (stereo not given)	-1.62	
